Screening results deposited in PubChem BioAssay by National Center for Advancing Translational Sciences (NCATS).
Hits are enriched below; roughly 3.3% of the tested compounds scored in any of these assays.
WRN helicase inh-1: qHTS for Inhibitors of WRN Helicase; Bifunctional 3'-5' exonuclease/ATP-dependent helicase WRN (Homo sapiens), Q14191; WRN helicase unwinding, fluorescent forked duplex, kinetic; Potency, µM (highest dose often 114 µM), without a hit: top-dose activity change, negative = inhibition, hits mostly inhibitors; 360,000 compounds, 0.46% hits; AID 651768, 2012; note: potency is the fitted concentration of half-maximal effect; % is set by controls: 0 for no effect and ±100 for the full control effect; nearly all actives have a fitted effect of over 55% in size
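WRN at 20 nM final preincubated with compound 15 min at room temperature; reaction started with 100 nM fluorophore/quencher forked duplex oligonucleotide and 2 mM ATP final. Unwinding followed kinetically by red fluorescence (ex 525, em 598 nm).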
USP1 inh: Inhibitors of USP1/UAF1: Primary Screen; Potency, µM (highest dose often 57.1 µM), inactives show at the highest dose activity change, negative = inhibition, usual class: inhibitors; recombinant USP1/UAF1, Ub-Rhodamine cleavage fluorescence; 390,000 compounds, 0.23% hits; note: potency is the fitted concentration of half-maximal effect; % is set by controls: 0 for no effect and ±100 for the full control effect; nearly all actives have a fitted effect of over 60% in size
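High-throughput fluorogenic screen: 1nM USP1/UAF1 complex, Ub-Rho substrate 150nM final, 50mM HEPES pH 7.8 with 0.5mM EDTA, 0.1 mg/ml BSA, 1mM TCEP and 0.01% Tween-20.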
USP2a block: qHTS Assay for Inhibitors of Ubiquitin-specific Protease USP2a Using CHOP2 as the Reporter; Ubiquitin carboxyl-terminal hydrolase 2 (Homo sapiens), O75604; USP2 core, Ub-CHOP2 coupled fluorogenic reporter, 485/531; Potency, µM (titrated, usually from 38.3 µM), for inactives: at the top dose activity change, negative = inhibition, usual class: inhibitors; 330,000 compounds, 0.01% hits;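 note: potency is the fitted concentration of half-maximal effect; plate controls were DMSO wells for no effect and full inhibition by NEM control for full effect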
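Cell-free coupled assay: 10nM USP2 core preincubated 30min RT with compound in Tris-HCl pH 8.0/CaCl2/CHAPS buffer, then 25nM Ub-CHOP2 and 25nM reporter substrate; fluorescence (Ex 485/Em 531) read after 60min RT, normalized to NEM inhibition, concentration-response curves fitted.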
PI5P4Ka inh: qHTS for Inhibitors of phosphatidylinositol 5-phosphate 4-kinase (PI5P4K); PI5P4Kalpha enzyme, ADP-Glo luminescence, 60 min; stronger effect = lower value; max response, %; 330,000 compounds, 1.2% hits; active = max response of -50% or lower; inconclusive = between -30% and -50%; inactive = -30% or higher; note: value at the top dose of about 77 µM; % is set by controls: 0 for no effect and ±100 for the full control effect
Target sequence (P48426 whole entry, looked up): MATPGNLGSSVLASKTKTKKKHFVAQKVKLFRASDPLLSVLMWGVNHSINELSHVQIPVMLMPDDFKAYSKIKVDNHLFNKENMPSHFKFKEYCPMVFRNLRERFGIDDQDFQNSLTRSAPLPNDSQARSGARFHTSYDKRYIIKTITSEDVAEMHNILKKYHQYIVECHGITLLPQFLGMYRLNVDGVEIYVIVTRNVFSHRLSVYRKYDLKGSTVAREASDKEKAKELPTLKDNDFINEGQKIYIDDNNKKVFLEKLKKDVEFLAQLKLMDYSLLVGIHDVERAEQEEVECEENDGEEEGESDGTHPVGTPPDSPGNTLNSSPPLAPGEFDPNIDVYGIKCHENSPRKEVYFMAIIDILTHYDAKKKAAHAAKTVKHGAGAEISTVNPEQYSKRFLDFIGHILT
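Quantitative HTS of the MLSMR library against PI5P4Kalpha with substrate. ATP added last at 5 microM final; room temperature, 60 minutes. Remaining ATP depleted, ADP converted and read as luminescence.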
PLK1 PBD block: qHTS for Inhibitors of PLK1-PDB (polo-like kinase 1 - polo-box domain): Primary Screen; Plk1 PBD binding of FITC phosphopeptide, fluorescence polarization; Potency, µM, without a hit: max response, negative = inhibition, usual class: inhibitors; 360,000 compounds, 2.8% hits; AID 720504, 2013; note: potency is the fitted concentration of half-maximal effect; series mostly up to about 57 µM; % is set by controls: 0 for no effect and ±100 for the full control effect; nearly all actives have a fitted effect of over 65% in size
WRN helicase inh-2: qHTS for Inhibitors of WRN Helicase: Confirmatory Assay for Cherry-picked Compounds; 610 compounds, 63% hits; Potency, µM (highest dose often 57.1 µM), without a hit: at the top dose activity, negative = inhibition, most hits filed as inhibitors; shares compounds with WRN helicase inh-1; WRN helicase DNA unwinding, fluorescence kinetic; note: potency is the fitted concentration of half-maximal effect; nearly all actives have a fitted effect of over 65% in size
TO DNA binding: qHTS for Inhibitors of WRN Helicase: Thiazole Orange DNA Binding Counterscreen; 610 compounds, 10% hits; Potency, µM (titrated, usually from 57.1 µM), without a hit: at the top dose activity change, negative = inhibition, hits mostly inhibitors; AID 720499, 2013; shares compounds with WRN helicase inh-1; thiazole orange DNA binding displacement, fluorescence;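 note: drop in dye fluorescence marks compound binding to DNA; potency is the fitted concentration of half-maximal effect; % is set by controls: 0 for no effect and ±100 for the full control effect; nearly all actives have a fitted effect of over 60% in size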
BLM helicase inh: qHTS for Inhibitors of WRN Helicase: BLM Helicase Counterscreen for WRN Inhibitors; shares compounds with WRN helicase inh-1; Recombinant BLM helicase DNA unwinding, red fluorescence; Potency, µM (series often up to 57.1 µM), for the others: top-dose activity change, negative = inhibition, most hits filed as inhibitors; 610 compounds, 60% hits; note: potency is the fitted concentration of half-maximal effect; nearly all actives have a fitted effect of over 60% in size
* = called active by the depositor; i = inactive; ? = inconclusive; · = not tested or not shown; [ ] = dose if it differs, or a comment. Unless noted, calls come from the whole dose curve; as a rule, active = well fitted curve in the direction sought with a large enough effect; inconclusive = small, poorly fitted or top-dose-only effect, or another doubt; inactive = no such curve, though single readings can be large; an effect the other way counts as inactive or inconclusive.

SMILES	WRN helicase inh-1	USP1 inh	USP2a block	PI5P4Ka inh	PLK1 PBD block	WRN helicase inh-2	TO DNA binding	BLM helicase inh
C[C@@H](NC(=O)/C(C#N)=C/c1ccc(O)c(O)c1)c1ccccc1	-14%	-17%	0%	-2	-16%	·	·	·
N#C/C(=C\c1ccc(-c2ccc(Cl)c(C(=O)O)c2)o1)c1nc2ccccc2[nH]1	·	32µM*	13%	·	·	19µM*	?	14µM*
COc1cc(/C=N/N=C2/SCC(=O)N2c2ccc(O)cc2)ccc1O	79µM*	-13%	1%	-50*	3µM*	-8%	32%	-14%
O=C(Nc1cc(SCC(O)CO)cc([N+](=O)[O-])c1)c1ccc(-n2cnnn2)cc1 (stereo unspecified)	?	-8%	1%	7	-20%	?	-27%	?
Cc1ccc(C)c(NC(=O)Cn2c(=O)n(Cc3ccc4c(c3)OCO4)c(=O)c3ccccc32)c1	·	-8%	·	·	·	·	·	·
CCSc1nnc(NC(=O)CSc2sc3c(O)cc(=O)[nH]c3c2C#N)s1	18µM*	2%	-1%	-102*	12µM*	19µM*	?	?
COc1cc(N=C2C(=O)N3c4c(cccc42)C(C)=CC3(C)C)cc(OC)c1	-22%	-16%	0%	7	-9%	·	·	·
CCN(CC)Cc1cc(Nc2c3ccccc3nc3c4ccccc4n(C)c23)cc(CN(CC)CC)c1O	?	-11%	·	-18	-9%	17µM*	38µM*	-19%
CC(NC(=S)NC(=O)c1ccccc1Br)c1ccccc1 (stereo unspecified)	-7%	-26%	-1%	-56*	?	·	·	·
CC(=O)N1c2ccc(S(=O)(=O)NCCC(=O)Nc3ccc(Br)c(C)c3)cc2CC1C (stereo unspecified)	·	-15%	·	·	·	·	·	·
COc1ccc(-c2nn(C)c3sc(C(=O)Nc4cc(OC)c(OC)c(OC)c4)cc23)cc1OC	·	-23%	·	·	·	9.6µM*	?	11µM*
COc1ccc(-c2cn3nc(SCC(=O)Nc4cc(C)cc(C)c4)ccc3n2)cc1	·	-17%	·	·	·	·	·	·
COc1ccc(NC(C)=O)c([N+](=O)[O-])c1[N+](=O)[O-]	-2%	2%	·	-2	-11%	·	·	·
O=C(C1CCCCC1)N(Cc1cccnc1)c1nc2ccc(Cl)cc2s1	·	-14%	·	·	·	·	·	·
COc1ccccc1NC(=O)N(C)C[C@H]1Oc2ncc(C#CCN(C)C)cc2C(=O)N([C@H](C)CO)C[C@H]1C	-9%	-19%	·	0	-10%	·	·	·
COc1ccc(CNC(=O)Cn2c(-c3ccccc3)cc(C(C)=O)c2C)cc1OC	·	-25%	·	·	·	·	·	·
COc1ccccc1N1CCN(C(=O)c2cc3c(=O)n(Cc4ccco4)ccc3nc2C)CC1	·	-16%	·	·	·	·	·	·
CCn1c(C)c(C2=CCN(S(=O)(=O)c3ccc(C)cc3)CC2)c2ccccc21	?	-5%	0%	-5	-14%	?	12%	?
N#C/C(=C\c1ccc(O)c(O)c1)C(=O)Nc1cccc2ncccc12	14µM*	-26%	?	-72*	-10%	4.3µM*	12µM*	1.7µM*
O=C(NN1C(=O)/C(=C/C=C/c2ccco2)SC1=S)c1ccccc1O	10µM*	-16%	-4%	-78*	6.7µM*	3µM*	?	8.6µM*
OCCN(Cc1ccccc1)Cc1cccc(F)c1	-3%	-13%	-3%	·	-1%	·	·	·
N#Cc1nc(COc2ccc(F)cc2)oc1N1CCCC1	0%[57.1 µM]	-15%	3%	1	-2%	·	·	·
Cc1ccccc1NC(=O)COC(=O)Cc1cccc(C(F)(F)F)c1	13%	-11%	3%	-2	-4%	·	·	·
CCOc1ncccc1C(=O)NNC(=O)c1cccc(S(=O)(=O)Nc2ccc(OC)cc2)c1	?	-7%	0%	-7	-4%	-23%	-8%	-14%
Cc1cccc(C(=O)Nc2c(-c3ccccc3)nc3cc(C)ccn23)c1	·	-7%	·	·	·	·	·	·
SMILES	WRN helicase inh-1	USP1 inh	USP2a block	PI5P4Ka inh	PLK1 PBD block	WRN helicase inh-2	TO DNA binding	BLM helicase inh
O=C(COc1ccc(Cl)cc1Cl)N/N=C/c1cccnc1	10%	-10%	2%	3	-14%	·	·	·
CC1=NOC(=O)/C1=C\c1ccc(-c2ccc(Cl)c(C(=O)O)c2)o1	35µM*	-20%	-2%	?	2.1µM*	19µM*	-16%	27µM*
COC(=O)C(Cc1c[nH]c2ccccc12)NC(=O)c1cc(-c2ccc(OC)c(OC)c2)oc1C (stereo unspecified)	89µM*	-21%	-4%	2	-6%	-25%	8%	-19%
COc1ccc(S(=O)(=O)Nc2ccccc2)cc1	-34%	6%	·	3	-3%	·	·	·
CCC1C(=O)C(C)(C)C(=O)OC1c1ccc([N+](=O)[O-])cc1 (stereo unspecified)	2%	-22%	0%	0	-15%	·	·	·
CC(C)N1CCc2c(sc(NC(=O)c3cc4cc([N+](=O)[O-])ccc4s3)c2C(N)=O)C1	79µM*	-21%	1%	?	-3%	17µM*	17µM*	14µM*
CN1/C(=C\C=C2/SC(=S)N(CC(=O)O)C2=O)C(C)(C)c2ccccc21	50µM*	25µM*	?	-27	113%	22µM*	i	22µM*
Clc1cccc(CNc2cc(-c3ccccc3)nc3nncn23)c1	·	7%	·	·	·	·	·	·
O=C(Nc1ccc2nc(SCC(=O)N3CCCc4ccccc43)sc2c1)c1ccccc1	·	-10%	·	·	·	·	·	·
CCCCn1nnc(NC(=O)Cc2ccc(Cl)cc2)n1	1%	-23%	0%	4	-9%	·	·	·
S=c1[nH]nc(-c2cccnc2)n1/N=C/c1ccccc1	-9%	-8%	10%	-11	-3%	·	·	·
